The whole screen tested about 370,000 compounds, of which about 4,100 (1.1%) were called active. What follows is part of a selection rich in actives, with near analogues and random picks from the rest. A number with no mark means an inactive call.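 How the source made its calls: active means inhibition above the mean over all tested compounds plus 3 SD (cut at about 3.6% in these data); inactive means the rest.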
Experiment: relief of DAX-1 repression of SF-1 activity – cell-based, luminescence, SF-1 (NR5A1), full-length DAX-1, primary screen (AID 652010);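 further: 0% = DAX-1 cells with DMSO and 100% = cells lacking DAX-1 with DMSO; higher inhibition means more luminescence from relief of DAX-1 repression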
Settings: HEK293T StAR-luciferase reporter, SF-1/DAX-1 repression relief; at 6.8 µM; hits give high values

Row | SMILES | inhibition
1 | Cc1ccc(-n2c(SCC(=O)Nc3cccc4ccccc34)nnc2-c2ccccn2)cc1 | -0.57%
2 | COc1ccc(C2=Nc3cc(C)ccc3OC2)cc1 | 4.81% (active)
3 | FC(F)(F)c1cccc(Cn2ccc3ccc(-c4ccc5ccn(Cc6ccccc6)c5c4)cc32)c1 | -1.01%
4 | O=C(c1ccccc1)c1ccc(-c2ccccc2C(=O)NC2CCCCN(Cc3ccc(Cl)cc3)C2=O)cc1 (configuration not stated) | -0.77%
5 | Cn1c(SCC(=O)c2ccccc2)ncc(C(=O)Nc2ccc(F)cc2)c1=O | 0.92%
6 | Fc1ccccc1-c1cc2cc3c(cc2cn1)OCO3 | 1.9%
7 | COc1cccc(N2CCN(CC(=O)N(C)Cc3ccc(F)cc3)CC2)c1 | -0.23%
8 | COc1ccc(CNS(=O)(=O)c2cc(Br)ccc2Br)cc1 | -0.4%
9 | O=C(NCCc1ccccn1)c1nc(Cn2cc([N+](=O)[O-])cn2)no1 | 0.2%
10 | O=C(NCCc1ccccc1)Oc1ccc(Cl)cc1 | 0.42%
11 | O=C(CSc1nnc(-c2ccccn2)n1-c1ccccc1)Nc1ccc2cn[nH]c2c1 | -1.05%
12 | O=C(N1CCOCC1)N1CC[C@H]2[C@H](CCCN2Cc2ccc(F)cc2)C1 | 0.58%
13 | CCOc1ccc(N(CC(=O)Nc2c(C)n(C)n(-c3ccccc3)c2=O)S(=O)(=O)c2ccc(Cl)s2)cc1 | -1.26%
14 | O=C(Cn1cnc([N+](=O)[O-])n1)NCCc1ccccc1 | -0.33%
15 | CCCOc1ccc(C(=O)NCCc2ccccc2)cc1 | 5.47% (active)
16 | Cc1ccc(C)c(-n2ccnc2SCC(N)=O)c1 | -0.07%
17 | Cc1cc(NC(=O)CSC2=NS(=O)(=O)c3cc(Cl)ccc3N2)no1 | -0.79%
18 | CCOC(=O)c1c(S(=O)(=O)NCC(=O)Nc2ccc(C)cc2)c(C)n(C)c1C | -0.57%
19 | O=C(NCc1ccco1)C1CCCN(S(=O)(=O)c2ccc(Cl)s2)C1 (configuration not stated) | -1.13%
20 | O=S(=O)(NCC1CCCO1)c1ccc2ccccc2c1 (configuration not stated) | -0.46%
21 | Cc1csc(NC(=O)Nc2ccccc2[N+](=O)[O-])n1 | 4.06% (active)

Row | SMILES | inhibition
22 | O=C(NCCc1c[nH]c2ccccc12)c1cc2ccccc2oc1=O | 6.37% (active)
23 | C=CCN1C(C(=O)OC)CN(Cc2cn(Cc3ccccc3)nn2)CCS1(=O)=O (configuration not stated) | -0.18%
24 | CN(C)S(=O)(=O)c1ccc(C(=O)NCC2(N3CCOCC3)CCCCC2)cc1 | 3.47%
25 | COc1ccc(OCc2cc(C(=O)NCC3(C)COC3)no2)c(Cl)c1 | -0.13%
26 | Cc1[nH]nc(-c2ccc(OCc3cnn(-c4ccccc4)c3)cc2O)c1Oc1ccc(Cl)cc1 | -0.45%
27 | Nc1ccc(C(=O)Nc2ccccc2N)cc1 | 15.9% (active)
28 | Cc1ccccc1NC(=O)C1CCN(c2ncccn2)CC1 | -0.57%
29 | COC(=O)c1c(-c2ccc(OC)cc2)c2c(c3c4cc(OC)ccc4n(S(=O)(=O)c4ccc(F)cc4)c13)C(=O)N(C)C2 | -2.04%
30 | COc1ccc(CCNC(=O)CSc2nc3c([nH]2)c(=O)n(C)c(=O)n3C)cc1 | 0.31%
31 | Cc1ccsc1C(=O)NCCc1ccco1 | 4.3% (active)
32 | Cc1c(C(=O)NC2CCCCC2)oc2ccccc12 | 0.4%
33 | O=S(=O)(Nc1ccc2nc(-c3ccco3)[nH]c2c1)c1ccccc1 | -0.15%
34 | COc1ccc(OCc2cc(C(=O)N3CCCC3)no2)c2ccccc12 | 6.04% (active)
35 | O=C(NCCc1ccccc1)C1CC1 | 0.2%
36 | CCC(=O)Nc1ccc(-c2ccc(N3CCCCC3)nn2)cc1 | 4.53% (active)
37 | O=C(CCCCCN1C(=O)C2C3C=CC(C3)C2C1=O)Nc1ccccc1 (configuration not stated) | 1.39%
38 | O=C(c1cccc(C(F)(F)F)c1)N1CC[C@H]2[C@H](CCCN2Cc2cc(F)cc(F)c2)C1 | 0.13%
39 | CC(=O)N1CCc2cc(S(=O)(=O)NCCC(=O)N3CCCC3)ccc21 | -1.5%
40 | O=C(Cn1[nH]c(=O)c2ccccc2c1=O)Nc1cccc(-c2nnc3n2CCCCC3)c1 | -0.2%
41 | CC1CCN(c2ccc(C(=O)O)cc2NS(=O)(=O)c2ccc(Br)s2)CC1 | -1.22%
42 | Cc1ccc(OCCC(=O)Nc2ccc(S(=O)(=O)Nc3nccs3)cc2)cc1 | -0.38%

Row | SMILES | inhibition
43 | O=C(c1ccc(-c2ccccc2)cc1)C1CCCN(C(=O)c2cncs2)C1 (configuration not stated) | -0.34%
44 | Cc1ccc(S(=O)(=O)NCCC(=O)Nc2cccc(S(N)(=O)=O)c2)cc1C | 0.14%
45 | CN(CC(=O)Nc1ccc(F)cc1)CC(=O)N1CCCCC1 | 3.7% (active)
46 | S=C1NC(c2ccccc2)=NCN1c1ccc(Br)cc1 | 0%
47 | O=C(Nc1cc(F)ccc1F)c1ccc2c(=O)n3c(nc2c1)CCC3 | 3.87% (active)
48 | COc1ccc2nc(SCc3ccccc3)nc(C)c2c1 | 5.06% (active)
49 | CC1(C(=O)Nc2cccc3c2CCCC3)CCN1C(=O)C1(c2ccccc2)CC1 (configuration not stated) | -0.73%
50 | CC(C)=CCc1c(O)c(CC=C(C)C)c2occ(-c3ccc(O)cc3)c(=O)c2c1O | 0.21%
51 | COc1ccc(C(=O)COC(=O)CN2C(=O)C3CC=CCC3C2=O)c(OC)c1 (configuration not stated) | 1.03%
52 | Cc1cc(NC(=O)Nc2ccccc2[N+](=O)[O-])no1 | -0.12%
53 | O=C(O)c1ccccc1-c1ccccc1C(=O)Nc1ccccc1Br | 2.05%
54 | COc1ccc(C(CNC(=O)c2cc(S(=O)(=O)Nc3cccc(C)c3)ccc2C)N2CCCC2)cc1 (configuration not stated) | 4.48% (active)
55 | O=C(COc1ccc(Br)cc1F)NCC1(N2CCCCC2)CCCCC1 | 0.06%
56 | COc1ccc(C(=O)COC(=O)C(O)c2ccccc2)c(OC)c1 (configuration not stated) | 3.84% (active)
57 | O=C(NC(=S)Nc1ccc(Cl)cc1Cl)C1CC1 | 5.23% (active)
58 | O=C(Nc1ccc([N+](=O)[O-])cc1)OCCc1ccccn1 | -0.01%
59 | CN(CCc1ccccc1)C(=O)Cn1nc(-c2ccccc2)ccc1=O | -1.5%
60 | COC(=O)[C@]12C[C@H](CC(=O)NCc3ccc(C)o3)C(=O)N(CCC3=CCCCC3)C1=C[C@H](C(C)(C)C)O[C@@H]2C | -0.72%
61 | S=C(c1ccc(-c2ccccc2)o1)N1CCCCC1 | 5.8% (active)
62 | COC(=O)c1c(C(=O)OC)c2n(c1C)CCS2 | 0.03%
